IL1B secr inh: inflammasome signaling inhibition, IL-1 beta readout | THP-1 LPS/ATP IL-1B secretion, AlphaLISA, 16 h; hits give low values | hit rate 4.7% among 360,000 | AID 743279 | activity change, % at 57.5 µM; in the data active means activity change below about -50%; inconclusive means mostly about -30% to -49%
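THP-1 cells pretreated 1 hr with compounds (up to 57.5 uM final), then stimulated with LPS (250 ng/mL final) plus ATP (1.25 mM final); secreted IL-1B measured by AlphaLISA after 16 hr, decreased signal indicating inhibition.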
HT1080NT lethal: kills 2HG-producing HT-1080-NT fibrosarcoma cells | HT-1080-NT fibrosarcoma viability, CellTiter-Glo ATP luminescence, 48 h | Potency, µM (highest dose often 46.1 µM), without a hit: top-dose activity, negative = less viability, most hits filed as cytotoxic | hit rate 1.6% among 360,000 | AID 686970;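 further: NT is the 2HG producing partner of a matched IDH1 knockdown line; potency means the concentration at half of the fitted maximal effect; 0% = DMSO-treated cells and -100% = media-only wells without cells; nearly all actives have a fitted effect of over 55% in size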
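Toxicity toward the 2HG-producing NT line was scored as %Activity, normalised to DMSO and no-cell wells, from CellTiter-Glo luminescence after 48 hours' treatment.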
DT40 TDP1 CPT: growth inhibition of DT40 Tdp1-/-;hTDP1 cells with camptothecin (screen for TDP1 inhibitors). chicken DT40 Tdp1-/-;hTDP1 cells + 20 nM CPT, ATP luminescence, 48 h. Potency, µM (doses to about 46.2 µM), for inactives: top-dose activity change, negative = growth inhibition, most hits filed as inhibitors. hit rate 12% among 420,000. AID 686979; further: potency means the concentration at half of the fitted maximal effect; nearly all actives have a fitted effect of over 55% in size
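Cell growth measured by CellTiter-Glo luminescence after a minimum 48 h, 37 C compound exposure with 20 nM CPT in Tdp1-knockout DT40 cells stably expressing hTDP1, seeded 400/well; qHTS titration format.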
DT40 TDP1 no CPT: qHTS for Inhibitors of human tyrosyl-DNA phosphodiesterase 1 (TDP1): qHTS in cells in absence of CPT | DT40 Tdp1-/- hTDP1 cells, no CPT, ATP luminescence, 48 h | Potency, µM (titrated, usually from 46.2 µM), inactives show at the top dose activity change, negative = growth inhibition, hits mostly inhibitors | hit rate 15% among 420,000; further: potency means the concentration at half of the fitted maximal effect; nearly all actives have a fitted effect of over 55% in size
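No-CPT arm: Tdp1-/-;hTDP1 DT40 cells (400/well) plus compounds, incubated ≥48 hr at 37 °C. Readout CellTiter-Glo luminescence.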
HT1080 IDH1KD tx: HT-1080 IDH1 knockdown cell toxicity (counter line). AID 686971. Potency, µM (titrated, usually from 46.1 µM), without a hit: at the highest dose activity, negative = toxicity, actives largely listed as cytotoxic. HT-1080 IDH1 knockdown viability, ATP luminescence, 48 h. hit rate 2% among 360,000;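 further: potency means the concentration at half of the fitted maximal effect; 0% = DMSO wells and -100% = cell-free medium wells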
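In this qHTS, HT-1080 cells depleted of IDH1 are exposed for 48 h at 37 °C to compound titrations. Toxicity is scored from CellTiter-Glo luminescence, with DMSO as full viability and medium alone as none.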
Active calls of the source: *; u = inconclusive; x = not tested or not shown; ! = not active in a repeat; [ ] = another dose, or the depositor's remark. This is a sample that favours compounds with a hit; in the whole collection about 19% have one here. Unless noted, the call rests on the fitted dose curve; in most records, active means well fitted curve in the direction sought with a large enough effect; inconclusive means small, poorly fitted or top-dose-only effect, or another doubt; inactive means no such curve, though single readings can be large; an effect the other way counts as inactive or inconclusive. Unless noted, on the % scale 0 is the no-effect control and ±100 the full control effect.

SMILES	IL1B secr inh	HT1080NT lethal	DT40 TDP1 CPT	DT40 TDP1 no CPT	HT1080 IDH1KD tx
O=c1[nH]c(Cl)ccc1CN1CCOCC1	14	2%	-2%	6%	20%
CCC(C)C1NC(=O)C(NC(=O)C(CC(C)C)N(C)C(=O)C2CCCN2C(=O)C(C)O)C(C)OC(=O)C(Cc2ccc(OC)cc2)N(C)C(=O)C2CCCN2C(=O)C(CC(C)C)NC(=O)[C@H](C)C(=O)[C@H](C(C)C)OC(=O)CC1O (some centres undefined)	-100*	0.23µM*	0.037µM*	0.029µM*	0.013µM*
COc1ccc(C2=NCC(=S)Nc3ccc(Cl)cc32)cc1OC	45	-20%	-13%	u	-14%
CN(CCS(=O)(=O)c1ccc(Cl)cc1)Cc1cccnc1	u	5%	-30%	u	-21%
CCN1CCN(c2nc3ccccc3s2)CC1	0	3%	1%	-2%	5%
CCCc1[nH][nH]c(=O)c1C(c1ccc(Cl)cc1)C(C#N)C#N (centres undefined)	-83*	u	-12%	-23%	-6%[9.24 µM]
O=c1c2ccccc2nc(-c2ccccc2Cl)n1-c1cccc(O)c1	-19	-3%	21µM*	u	-8%
COc1ccc2c3c([nH]c2c1)C(C)=NCC3	-84*	25%	u	18µM*!	10%
O=C(CCn1c(=O)oc2ccccc21)N1CCN(C(c2ccccc2)c2ccccc2)CC1	-65*	1%	16µM*	u	24%
Cc1ccccc1NC1=NCC(C)S1 (centres undefined)	18	2%	-23%	0%	15%
CCc1cc2c(s1)-n1c(C)nnc1CN=C2c1ccccc1Cl	x	x	u	-19%	x
COc1ccccc1CNCc1cc(OC)c(OC)cc1OC	-8	6%	u	u	-7%
CCOP(=O)(OCC)OCC	-17	0%	2%	-16%	4%
COc1ccccc1C(=O)Nc1nnc(-c2ccc(Cl)cc2)o1	-14	4%	-22%	u	8%
COc1ccc2c(c1OC)C(=O)O[C@@H]2[C@H]1c2cc3c(cc2CCN1C)OCO3	19	u	-25%	-5%	15%
CCN(CC)CCO	-1	9%	-1%	6%	7%
C[C@]12C[C@H]3S[C@H]3C[C@@H]1CC[C@@H]1[C@@H]2CC[C@]2(C)[C@@H](O)CC[C@@H]12	x	x	-27%[21.1 µM]	-29%[21.1 µM]	x
Cc1c(N=Nc2c(O)[nH]c(=S)[nH]c2=O)c(=O)n(-c2ccccc2)n1C	10	u	1%	8%	-8%
CN1C(CC(=O)c2ccccc2)CCCC1CC(O)c1ccccc1 (centres undefined)	-18	0%	u	-20%	-1%
CC(C)CCC(=O)O[C@H]1CC[C@H]2[C@@H]3CCC4=CC(=O)CC[C@]4(C)[C@H]3CC[C@]12C	x	x	-6%	0%	x
COC(=O)C1=C(c2ccc(S(C)(=O)=O)cc2)C[C@@H]2CC[C@H]1N2C(=O)N1CCCC1	-17	7%	-16%	4%	11%
O=C(COc1ccccc1/C=C1/NC(=O)NC1=O)Nc1ccccc1	25	1%	21µM*	u	13%
COc1ccc(-n2nnnc2C(c2ccccc2OC(F)(F)F)N2CCC3(CC2)C(=O)NCN3c2ccccc2)cc1 (centres undefined)	0	u	18µM*	23µM*	16µM*
O=C(Nc1ccccc1)N1CC[C@@]2(CCCNC2)C1	x	x	-14%	4%	x
O=C(O[C@H]1CN2CCC1CC2)N1CCc2ccccc2[C@@H]1c1ccccc1	x	x	u	21µM*	x
SMILES	IL1B secr inh	HT1080NT lethal	DT40 TDP1 CPT	DT40 TDP1 no CPT	HT1080 IDH1KD tx
NC(=O)CN1CCCC1=O	-23	-11%	-9%[21.1 µM]	2.9µM*!	3%
COc1cccc(-n2c(/C=C/c3ccc(O)c(O)c3)nc3ccccc3c2=O)c1	u	-17%	18%	u	-30%
CC(=O)Nc1ccccc1C(=O)OCc1ccccc1F	12	6%	-3%	-8%	-1%
COc1ccc(-c2nn(-c3ccccc3)cc2C(=O)N2c3ccc(C)cc3C3CN(C)CCC32)cc1 (centres undefined)	u	x	u	26µM*	23µM*
COc1ccc2nc(NC(=O)CCc3nc(C4=CCN(C)CC4)no3)sc2c1	-21	13%	-24%	-26%	6%
CCS(=O)(=O)N1Cc2cc(C(=O)N(C)C)nc(-c3cccc(-c4ccc(F)cc4)c3)c2[C@H]1CCO	15	-2%	-7%	-14%	23µM*
CCOC(=O)c1ncn2c1CN(C)C(=O)c1cc(F)ccc1-2	-53*	0%	u	-19%	u
COc1ccc(C(=O)C2CCCN(Cc3cnc(C)s3)C2)cc1OC (centres undefined)	0	1%	7%	-23%	-8%
CCCc1cc(-c2n[nH]c(C(=O)OCC)c2-c2cscn2)c(O)cc1O	-12	1%	u	15µM*	u
COc1nc2ccccc2c(=O)n1-c1ccc(Cl)cc1	17	6%	u	-25%	2%
CC(C)OCCCNC(=O)c1c(N)n(CC2CCCO2)c2nc3ccccc3nc12 (centres undefined)	-64*	u	u	-29%	u
CCOC(=O)c1cccc(C2=C(CNC(=O)c3cccnc3)[C@H]3CC[C@@H](C2)N3Cc2ccccc2)c1	u	-14%	u	21µM*	-13%
COc1ccc(C(=O)Oc2c(CN3CCOCC3)cc(Cl)c3cccnc23)cc1OC	0	21%	5µM*	5.6µM*	10%
CCOC(=O)C1=C(N)Oc2cc(C)oc(=O)c2C12C(=O)N1c3c(cccc32)C(C)CC1(C)C (centres undefined)	40	4%	-11%	-1%	-4%
CCN1CCC(O)(c2ccccc2)C(C(=O)c2ccccc2)C1 (centres undefined)	-15	5%	2.6µM*	4.1µM*	9%
CC[C@@H](C(=O)O)[C@@H]1O[C@@H]([C@@H](C)[C@H](O)[C@H](C)C(=O)[C@H](CC)[C@H]2O[C@]3(C=C[C@@H](O)[C@]4(CC[C@@](C)([C@H]5CC[C@](O)(CC)[C@H](C)O5)O4)O3)[C@H](C)C[C@@H]2C)[C@@H](C)C[C@@H]1C	x	x	0.47µM*	0.27µM*	x
COc1ccc(C(=O)C2CCCN(Cc3cnc(C)s3)C2)c(OC)c1 (centres undefined)	-64*	-9%	16µM*	8.2µM*	u
COc1ccc(CCNC(=O)c2ccc3c(c2)N(Cc2cccc(Cl)c2)C(=O)CS3)cc1OC	x	x	21µM*	23µM*	x
Cn1cc(C(=O)N2CCOCC2)c2ccccc21	39	5%	-3%	13%	7%
COC(C/C=C/C=C/CC/C=C\CC(C)/C=C\C(=C/C(=O)O)CC(=O)O)/C(C)=C\C=C(/C)C(=O)O (centres undefined)	x	x	14%[4.12 µM]	13%[4.12 µM]	x
CC1N(C)c2cc(NC(=O)c3ccco3)c(P(=O)(Nc3ccc([N+](=O)[O-])cc3)N3CCOCC3)cc2C1(C)C (centres undefined)	-55*	u	4.6µM*	5.2µM*	10µM*
CCNC(=O)O/N=C(\C)c1sc(-c2ccc(Cl)cc2)nc1C	-14	-4%	26µM*	18µM*	-13%
COC(=O)[C@@H]1N=C(c2ccc(OC)cc2)O[C@]12C(=O)N(Cc1ccc(OC)cc1)c1ccccc12	0	-28%	18µM*	u	u

Screening data as filed in PubChem.
